Compounds with a hit are over-represented: about 9.3% of the library has one in this group of screens.
Rab9 prom act = qHTS Assay for Rab9 Promoter Activators; 320,000 tested, 2.8% active; Potency, µM (top dose mostly 9.22 µM), without a hit: at the highest dose activation, negative = inhibition, hits mostly activators; AID 485297, 2010; Huh7 Rab9 promoter-luciferase reporter, luminescence, 24 h; also: % of control where 0% means no effect; nearly all actives have a fitted effect of over 60% in size
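Using Huh7 cells stably transfected with Rab9 promoter–luciferase, compounds were incubated 24 h at 37 °C, 5% CO2; luciferase luminescence was read 10 min after reagent addition.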
ELG1 repair inh = qHTS screen for small molecules that inhibit ELG1-dependent DNA repair in human embryonic kidney (HEK293T) cells expressing luciferase-tagged ELG1; AID 504467, 2011; Potency, µM (series often up to 46.1 µM), inactives show top-dose activity change, negative = inhibition, most hits filed as inhibitors; 330,000 tested, 2.3% active; HEK293T ELG1-luciferase reporter, luminescence, 16 h; DNA damage induced by 5-fluorouridine; also: % is scaled to controls: 0 for no effect and ±100 for the full control effect; nearly all actives have a fitted effect of over 55% in size
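Step one: seed 2,000 cells per well. Step two: pin-transfer compound or DMSO alongside 5-fluorouridine. Step three: incubate 16 hr, 37 °C, 5% CO2. Step four: add ONE-Glo, wait 30 min, read luminescence.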
ELG1 genotox = qHTS screen for small molecules that induce genotoxicity in human embryonic kidney (HEK293T) cells expressing luciferase-tagged ELG1. HEK293T ELG1-luciferase reporter, luminescence, 16 h. 330,000 tested, 1.3% active. Potency, µM (highest dose often 46 µM), inactives show top-dose activity change, positive = activation, usual class: activators; also: % of control where 0% means no effect; nearly all actives have a fitted effect of over 60% in size
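Reporter readout depends on ELG1 protein level, which increases with genetic stress. After 16 hr compound exposure at 37 °C, luciferase activity was quantified using ONE-Glo.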
NPC1 prom act = qHTS Assay for NPC1 Promoter Activators; 320,000 tested, 2.4% active; AID 485313, 2010; Potency, µM (series often up to 9.22 µM), for the others: at the highest dose activation, most hits filed as activators; Huh7 NPC1 promoter luciferase reporter, 24 h; also: % of control where 0% means no effect; nearly all actives have a fitted effect of over 60% in size
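Huh7 reporter cells (NPC1 promoter driving luciferase) are dosed with compound for 24 h at 37 °C, 5% CO2; luciferase detection reagent is then added and luminescence measured after 10 min at ambient temperature.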
SMN2 splice enh = qHTS Assay for Enhancers of SMN2 Splice Variant Expression. HEK293 SMN2-luciferase splicing reporter, luminescence, 30-36 h. Potency, µM (doses to about 46.1 µM), for inactives: top-dose activity change, positive = activation, most hits filed as activators. 210,000 tested, 2.8% active; also: % of control where 0% means no effect; nearly all actives have a fitted effect of over 55% in size
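HEK293 cells carry an SMN2 minigene-luciferase reporter in which exon 7 inclusion puts luciferase in frame. Cells were seeded at 2000 cells/well, attached for 10-12 hours, then exposed to compounds for 30-36 hours at 37C before ONE-Glo luminescence.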
FLuc counter = qHTS profiling assay for firefly luciferase inhibitor/activator using purifed enzyme and Km concentrations of substrates (counterscreen for miR-21 project). Luciferin 4-monooxygenase (Photinus pyralis), P08659. purified FLuc, Km substrates, luminescence inhibition. Potency, µM (series often up to 57.5 µM), for inactives: top-dose activity change, negative = inhibition, most hits filed as inhibitors. 360,000 tested, 6.9% active;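 also: plate controls were vehicle for no effect and reference inhibitor for full effect; nearly all actives have a fitted effect of over 55% in size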
Target sequence (P08659 whole entry, looked up): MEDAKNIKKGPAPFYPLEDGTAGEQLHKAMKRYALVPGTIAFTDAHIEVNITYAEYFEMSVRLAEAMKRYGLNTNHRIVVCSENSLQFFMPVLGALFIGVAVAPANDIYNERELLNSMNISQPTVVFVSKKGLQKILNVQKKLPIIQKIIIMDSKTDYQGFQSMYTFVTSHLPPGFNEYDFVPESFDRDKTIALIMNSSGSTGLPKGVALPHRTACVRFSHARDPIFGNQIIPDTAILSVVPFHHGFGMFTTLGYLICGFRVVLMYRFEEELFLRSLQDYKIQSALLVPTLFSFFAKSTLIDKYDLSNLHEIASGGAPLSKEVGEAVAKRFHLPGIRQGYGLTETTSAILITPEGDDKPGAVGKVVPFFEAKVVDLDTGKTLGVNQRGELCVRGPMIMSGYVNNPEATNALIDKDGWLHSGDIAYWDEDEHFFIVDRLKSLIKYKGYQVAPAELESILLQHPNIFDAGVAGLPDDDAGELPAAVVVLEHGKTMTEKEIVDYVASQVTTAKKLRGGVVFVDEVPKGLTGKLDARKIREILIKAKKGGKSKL
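Biochemical qHTS of compounds, final roughly 60 µM downward over six points, against 10 nM purified firefly luciferase using Km concentrations of substrates (10 uM D-luciferin, 10 uM ATP) in Tris acetate pH 7.5 buffer; luminescence output.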
Active calls of the source: *; ? = inconclusive; nt = not tested or not shown; ! = not active in a repeat; [ ] = dose if it differs, or a comment. Calls follow the shape of the dose curve; as a rule, active = well fitted curve in the direction sought with a large enough effect; inconclusive = small, poorly fitted or top-dose-only effect, or another doubt; inactive = no such curve, though single readings can be large; an effect the other way counts as inactive or inconclusive. Potency is read from the fitted curve at half-maximal effect.

SMILES	Rab9 prom act	ELG1 repair inh	ELG1 genotox	NPC1 prom act	SMN2 splice enh	FLuc counter
O=C(Nc1cc(S(=O)(=O)N2CCCCC2)ccc1Cl)c1ccccc1NS(=O)(=O)c1ccc(F)cc1	-23.8%	4.11µM*	-3.8%	-19.3%	-62.1%	-6.7%
COc1ccc(CSc2nc3ncccc3[nH]2)cc1	nt	nt	nt	nt	nt	19µM*
COc1cc(NC(=O)CSc2ncc(S(=O)(=O)c3ccc(Br)cc3)c(=O)[nH]2)cc(OC)c1	nt	nt	nt	nt	-9.3%	?
CCOC(=O)c1cnc2ccc(OC)cc2c1NCCc1ccccc1	nt	nt	nt	nt	-53.6%	-9.0%
O=C(NCc1ccncc1)Nc1cccc(Cl)c1	10.6%	?	4.7%	8.3%	20.3%	-14.5%
O=C1c2ccccc2C(=O)C1c1ccccn1	1.41µM*	?	?	2.51µM*	nt	10.7µM*
Cc1cccc(S(=O)(=O)Nc2cccc(-c3ccc(N4CCCCC4)nn3)c2)c1	nt	nt	nt	nt	nt	3.38µM*
Cc1nnc(SCC(=O)Nc2nsc(-c3ccccc3)n2)s1	16.6%	?	-3.8%	10.2%	15.6%	?
O=[N+]([O-])c1ccc(/C=C/c2ccc3cccc([N+](=O)[O-])c3n2)cc1	10.3%	9.9%	3.9%	0.0%	-41.1%	-2.5%
O=C(Nc1sc2c(c1C(=O)O)CCCC2)c1cccc(Cl)c1	?	?	-2.5%	?	nt	23.9µM*
COC(=O)c1c(NC(=O)C2C3CCC(C3)C2C(=O)O)sc2c1CCCCC2 (centres undefined)	18.8%	?	10.7%	10.4%	13.5%	?
CC(OC(=O)c1ccc(NC(=O)CC#N)cc1)C(=O)Nc1nc(-c2ccccc2)cs1 (centres undefined)	15.9%	?	23.1µM*	11.0%	nt	2.1%
Cc1ccc(-n2c(C)cn(C(=O)c3ccccc3)c2=S)cc1	18.6%	-9.0%	0.2%	1.1%	-15.0%	-1.2%
Cc1ccccc1C(=O)Nc1ccc(Cl)cn1	3.55µM*	?	10.3µM*	2.51µM*	29.1%	16.9µM*
O=C(COc1ccccc1)Nc1nnc(S(=O)(=O)Nc2ccccc2)s1	-0.5%	-1.4%	4.2%	-7.5%	nt	1.51µM*!
CC1=C(C(=O)OC2CCCCCC2)C(c2ccccc2Cl)CC(=O)N1 (centres undefined)	nt	nt	nt	nt	-1.5%	-8.6%
COc1ncccc1-c1nnn(-c2ccc(F)cc2)n1	3.98µM*	?	9.2µM*	2.82µM*	nt	5.36µM*
CC(C)Nc1oc(Cc2cccc3ccccc23)nc1C#N	-1.3%	-6.2%	1.1%	-7.0%	-17.9%	-1.0%
CCc1nnc(SCc2ccc(C(=O)OC)o2)n1N	0.0%	8.1%	-2.4%	8.5%	9.9%	5.4%
Clc1ccc(-c2noc(CN3CCN(c4ccccc4)CC3)n2)cc1	-9.5%	-0.3%	15.1%	-0.6%	-17.0%	-3.1%
CCN(CC(=O)Nc1ccccc1Br)Cc1nc2ccccc2c(=O)[nH]1	0.9%	?	0.3%	-2.9%	19.6%	-1.0%
Cc1nc(NC(C)c2ccccc2)c2c3c(sc2n1)CCC3 (centres undefined)	0.9%	?	-2.0%	-0.7%	-35.5%	1.5%
Cc1ccc(-c2noc(C3CCCN(C(=O)c4ccccc4)C3)n2)o1 (centres undefined)	?	?	9.2µM*	?	?	19µM*
Cc1cccc2c3c([nH]c12)CCNC3	1.5%	?	-1.4%	0.1%	nt	-9.3%
Cc1ccn2cc(-c3ccc(C)c(NS(=O)(=O)c4ccc(Cl)cc4)c3)nc2c1	nt	nt	nt	nt	-31.5%	10.7µM*
SMILES	Rab9 prom act	ELG1 repair inh	ELG1 genotox	NPC1 prom act	SMN2 splice enh	FLuc counter
CCN(CC)CCN1C(=O)C2C(C(=O)Nc3ccc(C(C)C)cc3)C3C=CC2(O3)C1C(=O)NC1CCCCC1 (centres undefined)	3.4%	?	-0.6%	-2.0%	nt	-1.3%
COc1ccc(OC)c(Nc2nc(-c3sc(NC(=O)CC(C)C)nc3C)cs2)c1	-4.7%	?	-6.2%	-17.2%	-37.1%	-2.3%
O=C(COC(=O)c1cnccn1)c1ccc(Br)cc1	-0.1%	5.6%	13.7%	1.5%	-12.2%	15.1µM*
CSCCC(=O)N1CCCC(CNC(=O)c2ccc(-c3ccccc3)cc2)C1 (centres undefined)	0.2%	?	-2.2%	-1.9%	-14.1%	12µM*
O=C(Nc1ccc(Br)cc1)c1ccc2c(c1)OCO2	0.708µM*	?	8.2µM*	1µM*	nt	2.13µM*
Cc1c(C(=O)NCc2ccoc2)oc2ccc3c(c12)C(=O)CC(C)(C)O3	?	?	?	?	15.8µM*	8.49µM*
Cc1cccc(C(=O)NC(=S)NCc2cccnc2)c1	-4.7%	-4.3%	1.2%	2.3%	-7.3%	-3.0%
Cc1ccc(NC(=O)CCC(=O)c2cccs2)cc1F	?	5.0%	17.9%	19.8%	nt	8.49µM*
COc1cc2c(cc1OC)C(CCN)=NCC2	nt	nt	nt	nt	-4.6%[9.22 µM]	nt
Cn1cc(CNC(=O)c2cc(-c3ccccc3)nc3ccc(Br)cc23)cn1	1.7%	-2.3%	-1.5%	-0.1%	18.7%	5.36µM*
Cc1[nH]n(-c2cccc3ccccc23)c(=O)c1/C=N/NC(=O)c1cccc([N+](=O)[O-])c1	-8.9%	?	2.1%	-3.9%	-78.0%	?
Cc1cc(C)c(OCC(=O)Nc2ccccc2N2CCOCC2)c(C)c1	-1.2%	0.82µM*	-36.2%	-2.4%	-19.2%	0.4%
COc1ccc(NC(=O)COC(=O)c2cc(OC)c(OC)cc2NC(=O)c2ccco2)cc1OC	-5.4%	23.1µM*	-0.1%	-3.9%	-14.5%	-0.6%
Cc1c(C(=O)NCc2cccs2)oc2ccc(Br)cc12	13.8%	?	18.4µM*	0.9%	-20.3%	19µM*
CCCCC(=O)Nc1cc(C(=O)NCCc2ccccc2)ccc1Cl	2.51µM*	?	?	2.24µM*	7.94µM*	-4.2%
CC(C)Cc1nnc(NC(=O)CCC(=O)Nc2ccccc2F)s1	2.0%	7.1%	-1.1%	-4.2%	nt	0.4%
Cc1cccc(C(=O)O/N=C(\N)CS(=O)(=O)c2ccccc2)c1	5.6%	13.5%	6.8%	-0.1%	nt	0.0%
Clc1cccc(-c2cc3nc4c(c(N5CCN(c6cnccn6)CC5)n3n2)CCCC4)c1	9.0%	?	-1.3%	-1.0%	-59.6%	12µM*
C=CCn1c(COc2ccccc2)nc2ccccc21	15.8%	?	3.7%	14.5%	nt	26.9µM*
COc1ccc(-c2cn(-c3ccccc3)nc2CO)cc1	?	?	6.4%	23.9%	nt	?
COc1ccccc1N=Cc1c(C)c(C#N)c2[nH]c3ccccc3n2c1=O	-2.8%	5.4%	9.0%	1.4%	nt	-10.1%
